Bioassay records (PubChem BioAssay)
JMJD2A Tudor: blocks the human JMJD2A Tudor domain; O75164; AlphaScreen JMJD2A-Tudor / H3K4me3 peptide binding; Potency, µM (doses to about 114 µM), usual class: inhibitors; 4.4% of 390,000 active; AID 504339; also: nearly all actives have a fitted effect of over 50% in size
Sfp PPTase inh: inhibitors of Bacillus subtilis Sfp phosphopantetheinyl transferase; AID 1490; Potency, µM, actives largely listed as inhibitors; Biochemical Sfp PPTase activity, qHTS; 3.5% of 310,000 active; Q9F4F7;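 also: the enzyme is Sfp with the accession as filed and its product quenches rhodamine fluorescence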
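Sfp 15 nM + cpd, 15 min RT; start w/ rhodamine-CoA 5 uM, BHQ-2-YbbR 12.5 uM (final); 50 mM Hepes pH 7.6, 10 mM MgCl2, 0.01% NP-40, 0.01% BSA; read 525/598 nm at 0 and 30 min.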
HP1b chromo inh: inhibitors of HP1-beta chromodomain binding to methylated histone tails; P83916; AlphaScreen HP1-beta / biotin-H3K9me3 peptide binding; Potency, µM (highest dose often 114 µM), actives largely listed as inhibitors; 0.56% of 390,000 active; also: nearly all actives have a fitted effect of over 70% in size
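Compound inhibition of the preformed complex between 50 nM HP1-beta and 50 nM biotinylated H3K9me3 peptide was read by AlphaScreen. Buffer was PBS pH 7.4 with 0.01% Tween-20. Incubations ran 30 min at room temperature, with 10 ug/mL donor/acceptor beads.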
G9a inh: inhibitors of human histone lysine methyltransferase G9a. AID 504332. Potency, µM (series often up to 102 µM), hits mostly inhibitors. 8.8% of 350,000 active. Q96KQ7. G9a H3K9 monomethylation, AlphaScreen, 2 h; also: nearly all actives have a fitted effect of over 75% in size
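Signal arises when biotinylated H3K9 peptide, once monomethylated, bridges streptavidin donor and antibody-captured acceptor beads. Enzyme at 20 nM was preincubated 15 min with test compounds; peptide 500 nM and SAM 20 uM then reacted for 2 h.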
BAZ2B inh: inhibitors of human BAZ2B bromodomain. Potency, µM (titrated, usually from 114 µM), usual class: inhibitors. AID 504333. AlphaScreen BAZ2B-H3K14Ac peptide displacement. Q9UIF8. 4.4% of 360,000 active; also: nearly all actives have a fitted effect of over 60% in size
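In this displacement format the biotinylated H3(5-23) peptide acetylated at Lys14 serves as ligand at 50 nM, with BAZ2B at 50 nM in PBS pH 7.4 containing 0.01% Tween-20. Donor and acceptor beads are 10 ug/mL final.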
A number is an active result; n = inactive; u = inconclusive; x = no result given; ! = not active in a repeat; [ ] = another dose, or the depositor's remark. An excerpt weighted towards active compounds, which were near 12% of everything screened. Calls follow the shape of the dose curve; as a rule, active = well fitted curve in the direction sought with a large enough effect; inconclusive = small, poorly fitted or top-dose-only effect, or another doubt; inactive = no such curve, though single readings can be large; an effect the other way counts as inactive or inconclusive.

SMILES | JMJD2A Tudor | Sfp PPTase inh | HP1b chromo inh | G9a inh | BAZ2B inh
Cn1c(=O)[nH]c(=O)c2c1nc(SCCO)n2CC(O)COc1ccccc1 (centres undefined) | n | 5µM | u | 16µM | n
CSCCC(NS(=O)(=O)c1ccccc1F)C(=O)NCc1cccs1 (centres undefined) | n | x | n | n[12.7 µM] | n
COc1ccc2nc(N3C(=O)C(O)=C(C(=O)c4ccco4)C3c3ccc(C)o3)sc2c1 (centres undefined) | u | x | n | 25µM | 45µM
CC(CCN1CCOCC1)c1ccccc1 (centres undefined) | 22µM | n | u | 11µM | u
CCn1c(C)c(C(C)=O)c(N2CCN(c3ccccc3)CC2)nc1=S | n | 56µM | n | n | n
Cc1cccc(CN2CCN(Cc3cccc4nonc34)CC2CCO)n1 (centres undefined) | n | n | n | n[0.501 µM] | n
COc1cccc(NC(=S)/C(=C(\[O-])c2ccc(OC(F)F)cc2)[n+]2ccccc2)c1 | n | 50µM | n | 18µM | n
CCCCn1c(N)c(N(CC(C)C)C(=O)c2cccc(S(=O)(=O)N(C)c3ccc(C)cc3)c2)c(=O)[nH]c1=O | n | x | n | n[0.501 µM] | n
CCN(CC)c1ccc(NC(=O)CCNS(=O)(=O)c2ccc3c(c2)CCC(=O)N3)c(C)c1 | u | n | u | 39.8µM | 35.5µM
Cc1cc(C)c2c(NC(N)=S)n[nH]c2n1 | 32µM | n | n | 25µM | n
COc1ccc(-c2cc(=O)c3cc(OC)c(OC)cc3[nH]2)cc1 | n | n | n | n | n
COc1cc(OC)c2c(-c3ccccc3)cc(=O)oc2c1C(CCN1CCCC(C)C1)c1ccc(N(C)C)cc1 (centres undefined) | 11µM | u | u | u | 16µM
Cc1ccc(S(=O)(=O)CCC(=O)Oc2ccc3c(C)cc(=O)oc3c2)cc1 | u | x | n | 50µM | n
CCOC(=O)CN1C(=O)COc2ccc(Cl)cc21 | u | n | n | n | n
COc1cccc(C2CC(c3ccccc3Cl)Nc3ncnn32)c1 (centres undefined) | n | x | n | x | x
O=C(CCCCCn1c(=O)c2sccc2n(Cc2ccccc2Cl)c1=O)NCc1ccc2c(c1)OCO2 | n | x | n | n | n
FC(F)(F)c1cnc(-c2cnc(-c3ccccn3)nc2)c(Cl)c1 | n[11.4 µM] | n | n | 50.1µM | u
CCc1ccc(NC(=S)Nc2cccc3cnccc23)cc1 | n | 22µM | n | 45µM | u
Cc1ccc(NC(=S)Nc2ccc(C(C)C)cc2)cc1S(=O)(=O)N1CCCCCC1 | n | 56µM | n | 45µM | n
CCOC(=O)C1=C(O)/C(=C/c2ccc(OCC(=O)O)c(OCC)c2)SC1=Nc1ccc(OC)cc1 | n | n | n | n | n
Cc1cc(Cl)ccc1OCCCC(=O)NO | n | n | n | n[12.7 µM] | n
COc1cc(C(=O)Nc2cccc(-c3nc4cc(C)cc(C)c4o3)c2)cc(OC)c1OC | n | n | n | n | n
CC1=C(C(=O)Nc2cccc(C(F)(F)F)c2)C(c2ccccn2)n2ncnc2N1 (centres undefined) | 50µM | x | n | 20µM | u
O=C(CNC(=O)c1ccco1)N/N=C/c1ccc(O)cc1O | n | n | n | u | u
O=C(COC(=O)Cc1cccc(C(F)(F)F)c1)NCc1ccco1 | 79.4µM | x | u | u | 50.1µM
SMILES | JMJD2A Tudor | Sfp PPTase inh | HP1b chromo inh | G9a inh | BAZ2B inh
CC1(C)C(c2cccs2)=[N+]([O-])C2(CCCCC/C2=N\NC(N)=S)N1O (centres undefined) | n | 89µM | n | n | n
Brc1ccc(CSc2nnc(-c3cnccn3)n2Cc2ccco2)cc1 | n | n | n | n | u
COc1cc(NC(=O)c2ccc(C(=O)c3ccccc3)cc2)cc(OC)c1OC | n | n | n | x | n
Cn1nc(C(C)(C)C)c([N+](=O)[O-])c1C(=O)NCCO | 50µM | n | n | n | n
O=C(c1ccc(Cl)c(Cl)c1)N1CCC(=O)N(C(COCc2ccccc2)Cc2ccccc2)CC1 (centres undefined) | n | n | n | n | n
CN(C)CCN1CCc2ccccc21 | n | n | n | u | u
COc1ccc(-c2c3c(=O)n(C)c(=O)n(C)c3cn2-c2cc(OC)ccc2OC)cc1 | u | n | n | 44.7µM | u
COCCNC(=O)CCC1CCN(C/C=C/c2ccccc2OC)CC1 | n | n | n | x | n
CC(C)N1C(=O)CCC1C(=O)NCc1ccccc1Cl (centres undefined) | n | n | n | n | n
COc1ccc(N2CCN(Cc3cc4c(cc3O)CCC4)CC2)cc1 | 16µM | n | n | u | 32µM
COc1ccc(C(=O)CSc2nc(C)cc(=O)[nH]2)cc1 | n | n | n | 25µM | n
Cc1cccc(CN2CCc3c([nH]c4ccccc34)C2)c1 | 20µM | n | 45µM | 45µM | 50µM
O=C(c1ccc(=O)oc1)N1CCOCC1 | 45µM | n | 22µM | 22µM | 50µM
CC1(C)C(c2ccco2)=[N+]([O-])C2(CCCCC2=O)N1O (centres undefined) | n | n | n | u | n
CCN(CC)CCN(C(=O)c1ccc2ccccc2c1)c1nc2ccc(OC)cc2s1 | u | n | n | 79µM | u
Cc1ccc(C)c(OCC(=O)Nc2cc(C(=O)O)cc(C(=O)O)c2)c1 | n | n | n | 44.7µM | n
Cc1cccc(-n2c(SCc3cc(=O)n4ccsc4n3)nc3ccccc32)c1 | u | n | n | 5µM | n
Cc1ccc(Cn2c(CN3CCC(C(=O)NCCc4ccccc4)CC3)cc3ccccc32)cc1 | 40µM | x | u | 8.9µM | 18µM
Cc1cc(OCC(=O)NCC2(N3CCN(C)CC3)CCCCC2)cc(C)c1Cl | n | x | n | n | n
Cc1ccc(NS(=O)(=O)c2ccccc2F)cc1S(=O)(=O)N1CCCCC1 | n | x | n | n[2.33 µM] | n
CCc1ccc2[nH]c(=O)c(C(c3nnnn3CC3CCCO3)N3CCCc4ccccc43)cc2c1 (centres undefined) | u | 8.9µM | n | u | 50µM
COc1ccc2c(=O)c3c(=O)n(Cc4ccco4)c(-c4ccccc4)nc3oc2c1 | n | 32µM | n | u | n
COc1ccc2c(C)cc(=S)[nH]c2c1 | n[11.4 µM] | u | n | 40µM | n
CC1CCC(NS(=O)(=O)c2ccc(Cl)nc2)CC1 (centres undefined) | n | x | n | 50µM | n
O=C(N/C=N/OCc1cccc(C(F)(F)F)c1)N1OC[C@@H]2COc3ccc4ccccc4c3[C@@H]21 | n | n | n | u | n
COc1ccc(-n2c(-c3cccc(OC)c3)nc(=S)c3c2CCCC3)cc1 | n | n | n | n | n
CCOC(=O)N1CCN(C(=O)CCc2nc3sc4c(c3c(=O)[nH]2)CCCC4)CC1 | n | n | n | n | n
CCCCN(Cc1ccc(C(=O)N[C@H](C(=O)O)C(C)C)cc1)C(=O)C(c1ccccc1)c1ccccc1 | 89µM | x | n | x | x
